Measured values from PubChem BioAssay AID1851 (National Center for Advancing Translational Sciences (NCATS), 2009).
The whole screen tested about 16,000 compounds, of which about 5,700 (36%) were called active. Roughly 24% stayed inconclusive and do not appear here. The list shows a part of the results. A number with no mark means an inactive call. Calls follow the shape of the dose curve; as a rule, active = well fitted curve in the direction sought with a large enough effect; inconclusive = small, poorly fitted or top-dose-only effect, or effect the other way; inactive = no such curve, though single readings can be large or run the other way.

Each molecule was assayed against Cytochrome P450 1A2 (Homo sapiens) (UniProt P05177) (assay: Cytochrome panel assay with activity outcomes). Details: recombinant CYP, pro-luciferin dealkylation, luminescence, p450-cyp1a2; series mostly up to 57.1 µM; activity, negative = inhibition: at the top concentration.
% is scaled to controls: 0 for no effect and ±100 for the full control effect.

Cytochrome P450 1A2 (Homo sapiens), sequence (P05177 whole entry, looked up): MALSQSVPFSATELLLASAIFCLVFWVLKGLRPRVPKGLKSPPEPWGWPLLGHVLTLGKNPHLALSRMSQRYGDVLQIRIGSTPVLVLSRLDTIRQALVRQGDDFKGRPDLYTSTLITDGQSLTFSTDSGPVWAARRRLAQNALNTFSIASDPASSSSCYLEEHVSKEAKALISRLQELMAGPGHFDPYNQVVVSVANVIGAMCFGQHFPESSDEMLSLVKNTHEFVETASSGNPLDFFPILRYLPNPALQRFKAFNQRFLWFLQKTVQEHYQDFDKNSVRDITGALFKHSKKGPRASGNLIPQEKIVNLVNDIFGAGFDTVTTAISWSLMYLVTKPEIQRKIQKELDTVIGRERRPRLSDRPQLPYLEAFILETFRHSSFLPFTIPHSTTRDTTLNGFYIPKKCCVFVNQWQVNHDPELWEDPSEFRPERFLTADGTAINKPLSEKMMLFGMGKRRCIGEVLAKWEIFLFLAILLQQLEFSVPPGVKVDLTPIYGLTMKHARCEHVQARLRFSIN

Q: `COc1cccc([C@@H]2Oc3ccc(OC)cc3/C(=N/OC[C@@H](C)[C@H](OCc3ccccc3)C(C)C)[C@@H]2O)c1` was tested. Which activity, negative = inhibition did it give?
A: -6.71% [at 11.4 µM]

Q: `CCCS(=O)(=O)N1CCCC(C(=O)NCCCOC(C)C)C1` (stereo not given) was tested. Which “activity, negative = inhibition” value did it give?
A: 15.7%

Q: With `C=CCSc1nnc(-c2cc3c(C(F)(F)F)nn(C)c3s2)n1C` as the molecule, how does the AC50 read?
A: 1.12 µM (active)

Q: How did the AC50 turn out when `O=C(c1ccccc1)[C@H](Nc1ccc2ccccc2c1)c1ccccc1` was run?
A: 0.794 µM (active)

Q: `O=C(NCCN1CCCC1)C1(S(=O)(=O)c2ccc(Cl)cc2)CC1` was tested. Which “activity, negative = inhibition” value did it give?
A: -19.8%

Q: For `CCSC(N)=Nc1ccc(C(F)(F)F)cc1`, which AC50 is on record?
A: 2.51 µM (active)

Q: `CN1CCN(c2ncc3nc(CCc4ccccc4)c(=O)n(C)c3n2)CC1` was tested. Which AC50 did it give?
A: 12.6 µM (active)

Q: How did the “activity, negative = inhibition” value turn out when `CC1=NN(c2ccccc2)C(=O)/C1=C\c1c(C)[nH]n(-c2ccccc2)c1=O` was run?
A: 2.78%

Q: `Nc1[nH]c(=O)nc2c1ncn2[C@H]1O[C@@H](CO)[C@@H](O)[C@@H]1O` was tested. Which activity, negative = inhibition did it give?
A: -0.635% [at 11.4 µM]

Q: `COc1cccc(C=NC=Nc2cccc(OC)c2)c1` was tested. Which AC50 did it give?
A: 1 µM (active)

Q: How did the AC50 turn out when `CC1CCN(CCOc2cc(Cl)ccc2Cl)CC1` was run?
A: 8.91 µM (active)

Q: `O=C(Cn1cccc1)NC1CCCCCC1` was tested. Which “activity, negative = inhibition” value did it give?
A: -20.3%

Q: Which “activity, negative = inhibition” value does the source give for `Cc1cc2ccccc2c(=O)n1CC(=O)NCC(=O)N1CCCC1` here?
A: -2.57%

Q: For `Cc1nc2cnc(Oc3cccc(Cl)c3)nc2n(CCC#N)c1=O`, which AC50 is on record?
A: 15.8 µM (active)

Q: `Nc1ccc(N(c2ccccc2)c2ccc(N)cc2)cc1` was tested. Which AC50 did it give?
A: 17.8 µM (active)

Q: Which “activity, negative = inhibition” value does the source give for `O=C1C(C2=NC(C(=O)O)C3C(=O)N(c4ccc(Cl)cc4)C(=O)C23)=C(O)c2ccccc21` (stereo not given) here?
A: -5.96%

Q: How did the “activity, negative = inhibition” value turn out when `O=C(c1ccncc1)N1CCC[C@@]2(CCN(c3ccccc3)C2)C1` was run?
A: -10.4%

Q: Which activity, negative = inhibition does the source give for `C=CC[C@@H]1C=C[C@H](O/N=C(\C)CCN2CCc3nc(CC)c(CC)cc3C2)[C@H](CO)O1` here?
A: -3.35% [at 11.4 µM]

Q: For `COc1ccccc1CN1CCC2(CCNCC2)CC1`, which “activity, negative = inhibition” value is on record?
A: -5.13%

Q: With `COC(=O)N1CCC2(CC1)CN(C(c1ccccc1)c1ccccc1)C2` as the molecule, how does the “activity, negative = inhibition” value read?
A: -2.53%

Q: Which AC50 does the source give for `COc1ccc(CN2CN=C(Nc3nc4ccccc4s3)NC2)cc1` here?
A: 12.6 µM (active)

Q: How did the “activity, negative = inhibition” value turn out when `CC(C)=NOCc1cccc(-c2cc(-c3ccccc3)no2)c1` was run?
A: 1.37% [at 11.4 µM]

Q: Which “activity, negative = inhibition” value does the source give for `C=CCn1c(-c2cccn(Cc3ccccc3)c2=O)n[nH]c1=S` here?
A: 8.59%

Q: Which “activity, negative = inhibition” value does the source give for `CC(=O)NCCc1ccc(O)c(O)c1` here?
A: -2.4%

Q: With `Clc1cccc(N/N=C/c2ccc(N3CCOCC3)cc2)c1` as the molecule, how does the AC50 read?
A: 2.51 µM (active)

Q: How did the AC50 turn out when `c1cncc(CNc2ncnc3ccc(-c4ccoc4)cc23)c1` was run?
A: 0.316 µM (active)

Q: `COn1c(SCc2ccc(C)cc2C)nc2ccccc2c1=O` was tested. Which AC50 did it give?
A: 8.91 µM (active)

Q: How did the activity, negative = inhibition turn out when `NS(=O)(=O)c1cc2c(cc1Cl)N[C@@H](CC1CCCC1)NS2(=O)=O` was run?
A: -7.47% [at 25.6 µM]

Q: Which AC50 does the source give for `O=C(COC(=O)c1cccnc1)c1ccc(Cl)c(Cl)c1` here?
A: 0.891 µM (active)

Q: For `CC(C(=O)Nc1cccnc1)N1C(=O)C2C3C=CC(C3)C2C1=O` (stereo not given), which “activity, negative = inhibition” value is on record?
A: -24.9%

Q: For `C[C@@](N)(/C=C\c1ccccc1)C(=O)O`, which activity, negative = inhibition is on record?
A: -17.1% [at 11.4 µM]

Q: Which AC50 does the source give for `Cc1ccc2nc(NC(=O)COC(=O)c3ccc(Br)o3)sc2c1` here?
A: 4.47 µM (active)

Q: For `Cc1[nH]n(-c2ccc(S(=O)(=O)O)cc2)c(=O)c1N=Nc1ccccc1`, which activity, negative = inhibition is on record?
A: -10.5% [at 11.4 µM]

Q: Which AC50 does the source give for `O=C(NNc1cccc(Cl)n1)Nc1ccccc1Cl` here?
A: 2.51 µM (active)

Q: `Cc1cc(NC(=S)NC(=O)CC(C)C)ccc1Br` was tested. Which AC50 did it give?
A: 5.62 µM (active)

Q: `CCOC(=O)c1sc(NC(=O)CCCCCN2C(=O)c3cccc4cccc(c34)C2=O)nc1C` was tested. Which AC50 did it give?
A: 25.1 µM (active)

Q: How did the AC50 turn out when `COC(=O)c1cccc(C(=O)Nc2ccc(C)cc2)n1` was run?
A: 1 µM (active)

Q: With `N#C[C@H]1CN[C@H](N)N[C@@H]1N` as the molecule, how does the “activity, negative = inhibition” value read?
A: -11.6% [at 2.29 µM]

Q: With `CCOC(=O)c1c(-c2cccc(C)c2)csc1NC(=O)c1c(-c2ccccc2)noc1C` as the molecule, how does the “activity, negative = inhibition” value read?
A: 6.98%

Q: How did the “activity, negative = inhibition” value turn out when `O=C(c1csnn1)N1CCC2(CC1)CN(c1ccccn1)C2` was run?
A: -12%

Q: With `O=C(c1ccco1)N1CCC2(CCCN(c3ccccc3)C2)CC1` as the molecule, how does the “activity, negative = inhibition” value read?
A: 6.83%

Q: Which “activity, negative = inhibition” value does the source give for `CC(=O)NS(=O)(=O)c1ccc(N)cc1` here?
A: 4.18% [at 25.6 µM]

Q: How did the “activity, negative = inhibition” value turn out when `COc1ccc(COC(=O)N/N=C2/C[C@@H](O)[C@@H](O)[C@@H]3[C@H]4C(=O)N(c5ccc(F)cc5F)C(=O)[C@@H]4CC[C@@H]23)cc1` was run?
A: -3.56% [at 11.4 µM]

Q: Which AC50 does the source give for `Cc1cnc(CNc2cc(-c3cccc(C#N)c3)ncn2)cn1` here?
A: 15.8 µM (active)

Q: With `O=C(c1cnccn1)N1CCC2(CCCN(c3ccccc3)C2)CC1` as the molecule, how does the “activity, negative = inhibition” value read?
A: -3.6%

Q: How did the AC50 turn out when `c1cnc(Nc2nc(-c3ccc4ccccc4c3)cs2)nc1` was run?
A: 0.224 µM (active)

Q: How did the “activity, negative = inhibition” value turn out when `O=C(c1cc(O)c(O)c([N+](=O)[O-])c1)c1ccccc1F` was run?
A: -20.4%

Q: How did the “activity, negative = inhibition” value turn out when `Cc1cc2c(c(=O)o1)[C@H](O)[C@H]1O[C@@H]1C2=O` was run?
A: 2.69% [at 11.4 µM]

Q: Which AC50 does the source give for `Cn1cnc2c(NCc3ccccc3)nc(NCCO)nc21` here?
A: 5.01 µM (active)

Q: For `COc1ccc(CO/N=C/c2c(C)[nH]c(=O)[nH]c2=O)cc1`, which AC50 is on record?
A: 22.4 µM (active)

Q: How did the “activity, negative = inhibition” value turn out when `CCCCCCCCCCCCCCC/C=C\[C@H](O)[C@@H](NC(=O)CCCCCCCCCCCCC)OC` (tested in a mixture with another compound) was run?
A: -7.38%

Q: For `[O-][n+]1c(CN2CCCCC2)nc2cccc3c2c1-c1ccccc1-3`, which AC50 is on record?
A: 1.58 µM (active)

Q: How did the AC50 turn out when `CCNc1nc(NCC)nc(ON=C(C)C)n1` was run?
A: 14.1 µM (active)

Q: With `CCC1(C)Nc2ccccc2C(=O)N1O` (stereo not given) as the molecule, how does the “activity, negative = inhibition” value read?
A: -28.5%

Q: With `CCN(CC)C(=O)C(=O)N/N=C/c1cccc(Br)c1` as the molecule, how does the AC50 read?
A: 10 µM (active)

Q: Which activity, negative = inhibition does the source give for `O=C(O)C1(C(=O)O)CCN(S(=O)(=O)c2ccccc2)CC1` here?
A: 13.9% [at 2.29 µM]

Q: `COC(=O)c1cc(NC(=O)CC2NC3CCCCC3NC2=O)cc(C(=O)OC)c1` (stereo not given) was tested. Which “activity, negative = inhibition” value did it give?
A: 5.3%

Q: `COc1cccc([C@@H]2Oc3ccc(OC)cc3/C(=N/O[C@@H](C)c3cn([C@H]4COC[C@H]4O)nn3)[C@@H]2O)c1` was tested. Which activity, negative = inhibition did it give?
A: 8.26% [at 11.4 µM]

Q: `COCCn1c(=O)c(-c2ccccc2)nc2cnc(Nc3ccccc3)nc21` was tested. Which AC50 did it give?
A: 5.01 µM (active)

Q: `COC(=O)c1sccc1NC(=O)CSc1ccc(Cl)cc1` was tested. Which AC50 did it give?
A: 14.1 µM (active)

Q: Which AC50 does the source give for `CCN(CC)C[C@@H](O)c1ccc2ccc3ccccc3c2c1` here?
A: 0.794 µM (active)

Q: Which “activity, negative = inhibition” value does the source give for `C=CCNC(=S)N1CCN(c2ncc3c(=O)c(C(=O)O)cn(CC)c3n2)CC1` here?
A: -12.9%

Q: With `CC(C(=O)Nc1ccccc1Sc1ccccc1)N(c1ccccc1)S(C)(=O)=O` (stereo not given) as the molecule, how does the “activity, negative = inhibition” value read?
A: -5.72%

Q: For `O=[N+]([O-])c1cc(C(F)(F)F)ccc1NCCCCNS(=O)(=O)c1ccc2ccccc2c1`, which “activity, negative = inhibition” value is on record?
A: -31.8%

Q: Which AC50 does the source give for `COC(=O)c1c(C)[nH]c(C)c1C(=O)c1ccccc1Cc1ccccc1` here?
A: 0.251 µM (active)
